Screening data deposited in PubChem BioAssay by The Scripps Research Institute Molecular Screening Center.
M1 PAM – human CHRM1 positive allosteric modulation. 0.088% of 360,000 active. activation, % at 3 µM. P11229. CHO-K1 hM1, Fluo-8 calcium fluorescence, ACh EC20; 0% = ACh EC20, 100% = maximal ACh; in the data active = activation above about 19%, passing the limit was not always enough
Target sequence (P11229 whole entry, looked up): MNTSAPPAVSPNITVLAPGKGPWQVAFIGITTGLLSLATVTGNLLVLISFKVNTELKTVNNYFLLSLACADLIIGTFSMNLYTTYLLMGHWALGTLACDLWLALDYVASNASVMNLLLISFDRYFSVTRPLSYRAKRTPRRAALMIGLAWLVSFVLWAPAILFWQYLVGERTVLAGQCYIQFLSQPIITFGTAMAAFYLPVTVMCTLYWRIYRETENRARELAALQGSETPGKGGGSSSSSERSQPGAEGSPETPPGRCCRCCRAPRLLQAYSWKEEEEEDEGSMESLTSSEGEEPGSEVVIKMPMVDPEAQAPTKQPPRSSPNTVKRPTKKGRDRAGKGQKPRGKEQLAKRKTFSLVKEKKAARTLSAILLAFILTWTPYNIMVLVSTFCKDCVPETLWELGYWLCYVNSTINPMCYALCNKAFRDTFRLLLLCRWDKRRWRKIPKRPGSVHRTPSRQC
M1 ag parental – M1 agonist counterscreen hit in parental CHO-K1 cells | Fluo-8 calcium fluorescence; scaled to maximal ATP response, vehicle zero | 0.48% of 360,000 active | activation, % at 3 µM | AID 602248; in the data active = activation above about 15%;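 note: untransfected CHO-K1 host cells lacking M1 receptor as counterscreen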
M1 PAM parental – nonselective activator or artifact in parental CHO-K1 calcium assay; activation, % at 3 µM; ATP EC20, Fluo-8 calcium fluorescence; 0% at ATP EC20, 100% at ATP max; 0.02% of 360,000 active;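 active = activation above the run cutoff, the mean activation of all test compounds plus 3 SD, cut at about 40% in these data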;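 note: peak over basal fluorescence ratio in a 140 s read after ATP addition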
CHO-K1 Ca antag – M1 antagonist counterscreen hit in parental CHO-K1 cells. 0.6% of 360,000 active. inhibition, % at 3 µM. AID 602250. ATP-induced calcium, Fluo-8 fluorescence;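 active = inhibition above a per-plate cutoff, the plate's mean sample inhibition plus 3 SD, cut at about 24% in these data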;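 note: 0% = DMSO plus EC80 ATP and 100% = DMSO alone without ATP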
CHRM1 antagonist – human CHRM1 antagonism | P11229 | CHO-K1 hM1, Fluo-8 calcium fluorescence, ACh EC80 antagonist | inhibition, % at 3 µM | 1.3% of 360,000 active;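 active = percent inhibition above its own plate's cutoff, namely the mean of that plate's compound wells plus 3 SD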;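 note: peak over basal fluorescence ratio during 140 s after agonist addition; 0% = ACh EC80 plus DMSO and 100% = DMSO alone without agonist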
CHRM1 agonist – human M1 muscarinic receptor agonism | activation, % at 3 µM | P11229 | CHO-K1 hM1, Fluo-8 calcium fluorescence, agonist mode; 0% DMSO, 100% acetylcholine EC100 | 0.33% of 360,000 active;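 active = activation above the run's mean compound activation plus 3 SD, cut at about 16% in these data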;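 note: peak over basal fluorescence ratio within a 140 s kinetic read after compound addition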
Active calls of the source: *; nt = no result given. The list is not random: actives were taken first. Their share in the collection is about 2.3%.

SMILES	M1 PAM	M1 ag parental	M1 PAM parental	CHO-K1 Ca antag	CHRM1 antagonist	CHRM1 agonist
COc1ccc(CN(C)C(=O)CNC(=O)c2ccc3ccccc3c2)c(OC)c1	3	5	5	-10	-3	-3
Cn1c(CN2CCCC(C(=O)c3ccc4c(c3)OCO4)C2)nc2ccccc21 (stereo not given)	-7	1	9	-2	-6	-12
Cc1ccn2c(-c3csc(NCc4ccccc4)n3)c(C)nc2c1	-6	5	-6	25*	15	-2
O=C(Nc1ccncc1)c1cc2ccccc2cc1O	-4	16*	5	-8	2	4
O=C(O)c1ccc(N/N=C/c2cn(Cc3ccc(F)cc3)c3ccccc23)cc1	11	1	4	1	4	0
CSc1ccc(CNC(=O)C2CCC(=O)N(CCc3cccc(F)c3)C2)cc1 (stereo not given)	-2	2	5	-10	-1	0
COc1cc(N2CCCC2)c(OC)cc1/C=C1/NC(=S)NC1=O	-18	48*	-3	35*	31	53*
C(=C\c1ccccc1)/CN1CCN(C(c2ccccc2)c2nnnn2C2CCCCC2)CC1 (stereo not given)	-26	0	3	-10	43*	-6
COc1ccc(/C=N/NC(=O)c2nc(-c3ccccc3)cc(-c3ccccc3)n2)cc1O	-19	5	-4	10	38*	-6
CCOC(=O)C1CCCN(CCC(=O)Nc2cccc(C)c2)C1 (stereo not given)	-19	0	-7	20	13	43*
OC1(Cc2ccccc2)CCNCC1	2	1	20	-7	-5	-4
COc1ccc(/C(C)=N/NC(=O)c2ccc(CSc3cccc4cccnc34)cc2)cc1OC	3	1	12	-15	1	51*
COc1ccc(-c2c3c([nH]c(=S)c2C#N)CCC3)cc1	13	-1	-4	26*	-17	5
CCOc1ccc(NCc2cccn2-c2nnc(N3CCC(C(=O)NCCCN4CCCCC4CC)CC3)s2)cc1 (stereo not given)	-23	0	-1	-14	88*	-5
COCCCN1C(=O)C(CC(=O)NCCc2ccccn2)CC(C(=O)N2CCOCC2)=C1C (stereo not given)	10	1	8	-7	-12	2
Fc1ccc(-c2[nH]ncc2CN2CCN(c3ccc(F)cc3)CC2)cc1	10	3	12	-6	-8	17*
CN1CCN(CCc2nc3cc(NC(=O)COc4ccc(Cl)cc4)ccc3n2C)CC1	1	-1	-4	26*	4	-5
OC[C@@H]1CN(Cc2ccc(-c3ccccc3)cc2)C[C@H](n2cnc3c(NC4CCC4)ncnc32)O1	-16	11	-11	23	34*	1
COc1ccccc1NC(=O)C1CCCCN1S(=O)(=O)c1ccc(F)cc1 (stereo not given)	3	0	2	8	-2	-7
COc1ccc2c(N)c(C(=O)NN)[nH]c2c1	-1	2	4	-6	3	-2
COc1ccccc1Nc1c2c(nc3ccccc13)CCC2	-3	4	16	-35	5	-8
CCOCCCNCc1cc(Cl)cc(Cl)c1OCC	3	1	7	-8	-6	-5
CC(C)(C)NC(=O)c1nc2ccccc2s1	-7	0	-5	7	9	-3
CCN=C(NCC)SC1CC(=O)N(c2cccc(OCC)c2)C1=O (stereo not given)	-12	7	-8	30*	44*	2
COc1cccc(Nc2nc3cc(C)ccc3cc2C)c1	-1	0	-14	26*	-6	-7
SMILES	M1 PAM	M1 ag parental	M1 PAM parental	CHO-K1 Ca antag	CHRM1 antagonist	CHRM1 agonist
COc1ccc(CC(=O)Nc2cccc(S(=O)(=O)N3CCCCCC3)c2)cc1OC	-11	13	-6	23	29	-2
CC1CCC2C(=O)N(c3ccc(NC4CCN(Cc5ccccc5)CC4)c([N+](=O)[O-])c3)C(=O)C2C1 (stereo not given)	-26	0	23	-15	80*	-8
CCCC(=O)Nc1ccc(S(=O)(=O)N2CCCC2)cc1	11	1	6	-7	-9	-7
Cc1ccc(N(CC(=O)NC(C)C)C(=O)CCC(=O)Nc2ccccn2)c(C)c1	5	1	-8	-20	-8	-2
COc1ccc(/C=C/CN2CCCC(CO)(Cc3cccc(Cl)c3)C2)cc1 (stereo not given)	-7	28*	9	-4	19	2
O=C(Nc1ccc(Cl)cc1)Nc1ccccc1NS(=O)(=O)c1cccs1	-26	16*	-2	34*	34*	2
CCOC(=O)c1cc(S(=O)(=O)N2CCCC2)cn1C	-6	1	8	-12	7	-4
CN(c1ccccc1)S(=O)(=O)c1ccc(C(=O)Nc2cccc(S(=O)(=O)N3CCOCC3)c2)cc1	-16	4	-9	13	22	-4
CCN(CC(=O)Nc1ccc2c(c1)OCCO2)C(=O)/C=C/c1ccc(OC)cc1OC	3	2	-8	4	2	-4
CCCC(=O)NC(=S)Nc1ccc(N2CCN(C(=O)c3cccs3)CC2)cc1	-9	15*	-12	14	27	3
Cc1cc(=O)[nH]c(-c2ccccc2OC(F)(F)F)n1	11	18*	14	-2	-11	6
OC(C#CCN1CCCCCC1)(c1ccccc1)c1cccnc1 (stereo not given)	-26	4	14	-13	99*	-5
COc1cccc(N2CCN(c3ccc4nnc(CCC(=O)Nc5ncccc5C)n4n3)CC2)c1	-15	2	8	0	38*	-4
CCn1c2ccccc2c2nc3ccccc3nc21	6	1	18	-1	-4	5
Cc1ccc(CNC(=O)C2CCC(=O)N(CCCN3CCOCC3)C2)cc1 (stereo not given)	8	1	16	3	-8	-4
CCOc1ccccc1/C=N/NC(=O)c1cccc(S(=O)(=O)N(CC)CC)c1	-3	3	15	-10	0	-5
CC(Sc1ccc(Cl)cc1)C(=O)Nc1ccc(S(=O)(=O)N2CCOCC2)cc1 (stereo not given)	10	11	19	-17	-1	22*
CC1(C2CCC3C4CCC5CC6(CCC5(C)C4C(=O)CC32C)OCCO6)OCCO1 (stereo not given)	25*	0	5	-9	-24	-5
COc1ccc(N2CCN(CCNC(=O)Nc3ccc(C)c(Cl)c3)CC2)cc1	11	18*	-8	-12	-14	-1
Cn1nc(C(F)(F)F)c(/C=N/OC(=O)c2ccccc2)c1SCc1ccccc1Cl	-21	0	4	-8	41*	-5
Cc1ccc(-c2cc(C(=O)NCc3cccs3)no2)cc1	1	0	7	-3	2	-6
